Compound activity (PubChem)
GLP1R ag – agonists of human GLP-1 receptor; 380,000 compounds, 0.007% hits; AID 624172; Potency, µM (titrated, usually from 45.6 µM), for inactives: at the top dose activation, usual class: activators; HEK293 GLP-1R CRE-luciferase, luminescence, 4-6 h; cells express a hypersensitive GLP-1R form; further: potency means the concentration at half of the fitted maximal effect; % of control where 0% means no effect
GLP1R inv ag – GLP-1 receptor (human) inverse agonism; P43220; HEK293 GLP-1R CRE-luciferase, luminescence, 24 h; GLP-1R form is constitutively active; Potency, µM (titrated, usually from 38.3 µM), without a hit: top-dose activity change, negative = inhibition, actives largely listed as inhibitors; 410,000 compounds, 1.6% hits; further: potency means the concentration at half of the fitted maximal effect; on the % scale 0 is the no-effect control and ±100 the full control effect; nearly all actives have a fitted effect of over 55% in size
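Using stably transfected HEK293 (constitutively active GLP-1R, cAMP-luciferase reporter), compounds were incubated 24 hr and luciferase measured by luminescence.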
PTHR1 ag – activates the human parathyroid hormone receptor PTHR1; Potency, µM (highest dose often 115 µM), for the others: top-dose activation, usual class: activators; 410,000 compounds, 0.075% hits; Q03431; HEK293 GP2 PTHR1 cells, GloSensor cAMP luminescence, 1 h; further: potency means the concentration at half of the fitted maximal effect; nearly all actives have a fitted effect of over 55% in size
Target sequence (Q03431 whole entry, looked up): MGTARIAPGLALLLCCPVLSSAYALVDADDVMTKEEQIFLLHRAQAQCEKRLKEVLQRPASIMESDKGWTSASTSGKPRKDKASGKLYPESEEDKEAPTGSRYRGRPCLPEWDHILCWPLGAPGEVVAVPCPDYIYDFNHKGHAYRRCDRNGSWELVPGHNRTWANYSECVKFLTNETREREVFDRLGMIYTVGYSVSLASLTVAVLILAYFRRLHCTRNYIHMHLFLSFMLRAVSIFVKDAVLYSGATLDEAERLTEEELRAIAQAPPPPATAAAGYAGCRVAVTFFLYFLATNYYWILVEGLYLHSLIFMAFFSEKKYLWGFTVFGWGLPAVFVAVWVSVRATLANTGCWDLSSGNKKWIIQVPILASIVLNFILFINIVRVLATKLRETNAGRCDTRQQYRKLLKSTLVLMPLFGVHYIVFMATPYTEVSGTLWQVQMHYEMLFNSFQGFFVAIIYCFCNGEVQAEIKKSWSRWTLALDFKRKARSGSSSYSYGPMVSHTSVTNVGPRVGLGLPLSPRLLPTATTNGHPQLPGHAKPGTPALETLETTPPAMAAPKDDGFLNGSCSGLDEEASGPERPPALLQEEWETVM
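HEK-293-derived GP2 cells expressing PTHR1 and a GloSensor cAMP reporter, 3,000/well, plated overnight, given luciferin plus IBMX (each 0.5 mM as added) for 1 h at 37 °C, then compound for 1 h at 37 °C. Luminescence was read after 15 min at room temperature.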
TRHR agonist – activates the human TRH receptor. 360,000 compounds, 0.18% hits. P34981. activation, % at 2 µM. TRHR cells, calcium flux fluo-8, FDSS agonist mode; in the data active means activation above about 30%; further: 0% is about no effect
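Fluo-8-loaded TRHR cells; 10 s baseline, compound added, kinetic Ca2+ fluorescence read 1/s, agonist mode.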
TRHR PAM – allosteric enhancers of human TRH receptor. 360,000 compounds, 0.66% hits. AID 493056. enhancement, % at 2 µM. P34981. TRHR cells, fluo-8 calcium fluorescence, EC20 TRH enhancement; in the data active means enhancement above about 30%; further: 0% is about no effect
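Enhancer read-out: after compound pinning and an initial kinetic agonist-mode read, an EC20 of TRH (10 nM final) was injected and fluo-8 calcium signal (Ex 480/Em 530) followed at 1 s/cycle for 100 cycles in TRHR-expressing cells.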
HEK293 tox – cytotoxic in the GLP-1 receptor inverse agonist counter-screen | Potency, µM (series often up to 38.3 µM), for the others: at the top dose activity change, negative = inhibition, actives largely listed as inhibitors | 410,000 compounds, 0.13% hits | HEK293 cAMP-luciferase reporter cells, luminescence, 24 h;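 further: loss of luciferase light is scored as toxicity; potency means the concentration at half of the fitted maximal effect; on the % scale 0 is the no-effect control and ±100 the full control effect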
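MLSMR compounds, 24 hr on cells at 37 deg C/5% CO2; luminescence after luciferase reagent (12 min RT). Inhibition counted as the undesired cytotoxic outcome.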
The depositor's hits bear a star; i = inactive; ? = inconclusive; nt = not tested or not shown; [ ] = remark or other dose. This is a sample that favours compounds with a hit; in the whole collection about 2.4% have one here. Unless noted, the call rests on the fitted dose curve; in most records, active means well fitted curve in the direction sought with a large enough effect; inconclusive means small, poorly fitted or top-dose-only effect, or another doubt; inactive means no such curve, though single readings can be large; an effect the other way counts as inactive or inconclusive.

SMILES	GLP1R ag	GLP1R inv ag	PTHR1 ag	TRHR agonist	TRHR PAM	HEK293 tox
CNC(=O)c1c(NC(=O)c2ccc(S(=O)(=O)N3CCCC3)cc2)sc2c1CCN(C(C)C)C2	nt	nt	nt	46.5*	3.2	nt
CC1CCc2nc(NC(=O)c3ccc(S(=O)(=O)N4CCCc5ccccc54)cc3)sc2C1 (configuration not stated)	-5.6%	-35.0%	i	0.6	-3.5	-0.7%
NC(=O)CN1C(=O)NC(c2ccccc2)(c2ccccc2)C1=O	-2.8%	-20.0%	i	0.5	1.2	-1.6%
CCOC(=O)c1c(NC(=O)COc2ccc(OC)cc2)sc(C(=O)N(CC)CC)c1C	nt	7.94µM*	-41.1%	3.5	-7.1	-16.7%
Cc1nc2ccc(NC(=O)c3ccc4ccccc4n3)cc2s1	2.3%	23.5%	-32.7%	0.4	-25.9	-0.1%
COc1ccc(C(=O)Nc2nnc(C)s2)cc1	nt	-21.4%	-16.1%	-1.4	3.1	5.3%
CC(C)(C)C(=O)NC(=S)NNC(=O)c1ccc(-c2ccccc2)cc1	5.4%	?	-14.6%	58.4*	-2.7	-38.3%
O=C(CCl)Nc1ccccc1C(=O)NCc1ccccc1	-5.2%	?	i	-0.3	33.5*	-35.2%
Cc1cccc(NC(=O)C2CCCN(S(=O)(=O)c3c(C)nn(C)c3C)C2)c1 (configuration not stated)	-5.5%	25.4%	-6.3%	nt	nt	5.5%
Cc1ccc(NC(=S)/N=C(\N)Nc2nc(C)c3ccccc3n2)cc1C	-20.0%	?	-15.2%	0.1	-6.9	?
CCOc1ncccc1C(=O)OCC(=O)Nc1cccc(C(C)=O)c1	16.0%	0.0%	i	-0.7	-8.9	-18.7%
CCCCC(=O)N1CCN(c2nc3c(C)c(C)ccc3s2)CC1	nt	8.5%	-15.2%	-0.2	-0.9	2.5%
O=C(Nc1cccc(S(=O)(=O)N2CCCCC2)c1)Nc1ccc(Cl)cc1Cl	19.8%	3.55µM*	-25.2%	0.8	-0.9	?
COc1ccc(C(C)=O)cc1Cn1nc(C)c([N+](=O)[O-])c1C	?	19.7%	-39.4%	-0.2	-6.3	-1.7%
CCCNCC1C(Oc2ccc(Cl)cc2Cl)C(=O)N1c1cccc(C)c1C (configuration not stated)	0.0%	?	-0.6%	0.8	-1.6	?
CCNC(=O)CC1C(=O)N(c2ccccc2)C(=O)N1CCC(C)C (configuration not stated)	-13.8%	14.9%	-22.1%[57.5 µM]	0.9	-5.1	-2.6%
CCOc1cccc(C(=O)N(Cc2ccc(F)cc2)C2CCS(=O)(=O)C2)c1 (configuration not stated)	0.1%	0.6%	i	0.0	-2.0	-8.9%
c1ccc(OCCNc2nc(NCC3CC3)nc3ccsc23)cc1	-2.5%	8.91µM*	-44.1%	nt	nt	-10.0%
COc1cccc(CNC(=O)c2ccncc2)c1	-5.9%	11.4%	i	0.2	31.7*	-11.5%
COc1ccc(-c2n(CC(=O)OC3CC(C)CCC3C(C)C)c3ccccc3[n+]2C)cc1 (configuration not stated)	-0.5%	7.08µM*	-45.3%	0.1	-3.6	?
CCCc1cc(Nc2cccc(OCC)c2)n2ncnc2n1	19.6%	13.0%	i	0.5	-2.5	2.0%
CC1(C)CC(=O)c2cc(C(=O)NNc3ccccc3)c(=O)n(-c3ccccc3)c2C1	1.5%	1µM*	i	0.3	6.3	-7.8%
COc1cc(NC(=O)c2cc(Cl)ccc2Cl)ccc1NC(=O)c1cc2ccccc2o1	nt	?	-20.8%	0.8	-9.6	-26.0%
CC(C)(C)OC(=O)N(CCc1ccccc1)Cc1ccccc1OCc1cccc(NC(=O)C2CCCC2)c1	-3.4%	2.82µM*	7.0%	nt	nt	3.8%
C/C(=N\NC(=S)NCc1ccccc1)c1ccc2ccccc2c1	4.9%	?	-30.8%	-0.3	-0.7	2.82µM*
SMILES	GLP1R ag	GLP1R inv ag	PTHR1 ag	TRHR agonist	TRHR PAM	HEK293 tox
O=C(CN(Cc1ccc(Br)cc1)S(=O)(=O)c1ccccc1)NCc1ccccn1	-13.1%	-22.5%	-30.0%	0.5	-12.3	14.4%
O=S(=O)(c1ccc2[nH]c3c(c2c1)CCCC3)N1CCN(c2cccc(C(F)(F)F)c2)CC1	nt	10µM*	i	-0.3	0.1	-17.6%
Cn1cc(CN2CCC(CO)CC2)c(-c2ccc(Oc3ccccc3)cc2)n1	3.2%	10µM*	i	0.6	-1.9	-13.9%
CC(C)(C)OC(=O)N(CCc1ccccc1)Cc1ccccc1OCc1ccc(NC(=O)C2CCC2)cc1	-2.3%	3.55µM*	-14.0%	nt	nt	1.9%
CCOc1ccc2nc(NS(=O)(=O)Cc3ccccc3)sc2c1	3.7%	10µM*	i	0.0	-4.1	?
O=c1c2ccccc2oc2ccc(C#CC3(O)CCCCC3)cc12	-1.0%	7.08µM*	-27.5%	nt	nt	-27.0%
O=C(/C=C/Nc1ccccc1)C(F)(F)F	-1.0%	-22.2%	5.0%	0.7	3.0	4.5%
COc1cccc(-c2nc3n(n2)C(c2ccc4c(c2)OCO4)C(C(N)=O)=C(C)N3)c1 (configuration not stated)	35.2%	85.1%	-13.2%	0.0	-2.1	6.8%
C=C(C)c1cccc(C(C)(C)NC(=O)Nc2nncs2)c1	7.9%	?	-19.4%	-1.0	5.6	0.8%
COC(=O)c1ccc(C(=O)OC)c(NC(=O)CN(C)Cc2cccc(Cl)c2Cl)c1	-13.6%	?	i	-0.1	19.2	5.1%
c1cncc(-c2nc(NCCCN3CCOCC3)c3c4c(sc3n2)CCC4)c1	21.9%	11.2µM*	i	-0.3	3.4	5.7%
O=C(CSc1nc2ccccc2c(=O)n1CC1CCCCC1)N1CCOCC1	20.5%	-7.8%	i	-0.4	4.8	-2.9%
O=C1C=C(N2CCCCC2)c2ccccc2C1=O	-19.6%	?	-23.4%	nt	nt	10µM*
c1ccc(-c2cc3ncc4c(n3n2)-c2ccccc2OC4)cc1	0.5%	7.0%	-16.3%	0.9	-0.7	5.7%
COc1ccc(-c2cc(C3CCN(CC(O)C(F)(F)F)CC3)[nH]n2)cc1 (configuration not stated)	-4.8%	-23.0%	-23.4%	1.5	1.9	11.2%
